Test results taken from PubChem BioAssay (NCI).
Compounds without any hit were thinned out: in the full panel of roughly 79,000, 15% have a hit. Values without a mark were called inactive. Activity calls are given as the source filed them. Cut-off read from the data, not from the text of the source: active = growth inhibition above about 70%; inactive = the rest.

Experiments:
[1] = NCI Yeast Anticancer Drug Screen. Data for the rad50 strain (AID 155);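 note: 0% = growth of vehicle-only cultures of the same strain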; details: S. cerevisiae rad50 strain growth inhibition, active compounds read high
Outline: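 Relative growth inhibition (compound vs vehicle) was measured in yeast with a defined repair-gene alteration.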

[2] = NCI Yeast Anticancer Drug Screen. Data for the mec2-1 strain (AID 157); details: S. cerevisiae mec2-1 strain, active compounds read high
Outline: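 Strain: mec2-1 (DNA repair/cell cycle alteration). Compound exposure, then growth measured; inhibition expressed relative to vehicle.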

[3] = NCI Yeast Anticancer Drug Screen. Data for the sgs1 mgt1 strain (AID 161);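 note: 0% = growth of cultures given vehicle only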; details: S. cerevisiae sgs1 mgt1 strain, active compounds read high
Outline: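 Inhibition of yeast growth, normalised to vehicle-treated controls, is reported for a strain bearing genetic alterations in DNA damage repair.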

[4] = NCI Yeast Anticancer Drug Screen. Data for the cln2 rad14 strain (AID 165);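 note: 0% = growth equal to vehicle treated cultures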; details: S. cerevisiae cln2 rad14 strain, active compounds read high
Outline: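 Compounds are applied to the cln2 rad14 yeast strain, and growth is then compared with that of vehicle-treated cultures to give inhibition.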

[5] = NCI Yeast Anticancer Drug Screen. Data for the bub3 strain (AID 167); details: S. cerevisiae bub3 mutant strain, active compounds read high
Outline: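 Screening used yeast with an engineered genetic alteration affecting cell cycle control. Compound-exposed cultures were compared with vehicle cultures, and reduced growth was taken as inhibition.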

[6] = NCI Yeast Anticancer Drug Screen. Data for the mlh1 rad18 strain (AID 175); details: S. cerevisiae mlh1 rad18 strain growth inhibition, active compounds read high
Outline: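 Read-out is yeast growth inhibition, calculated against vehicle-only controls. The compound was applied to a strain engineered with DNA damage repair alterations.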

[7] = at 5.0 µM (retest, dose inferred, filed as 0.5)
[8] = at 50.0 µM (retest, dose inferred, filed as 5.0)

## O=C(Nc1cccc2ccccc12)OCCCCCCl
[1]; [7]
  growth inhibition: -2%
[1]; [8]
  growth inhibition: 97% (active)
[1]; at 50.0 µM
  growth inhibition: 97% (active)
[2]; [7]
  growth inhibition: -2%
[2]; [8]
  growth inhibition: 96% (active)
[2]; at 50.0 µM
  growth inhibition: 97% (active)
[3]; [7]
  growth inhibition: 1%
[3]; [8]
  growth inhibition: 98% (active)
[3]; at 50.0 µM
  growth inhibition: 97.1% (active)
[4]; [7]
  growth inhibition: -6%
[4]; [8]
  growth inhibition: 95% (active)
[4]; at 50.0 µM
  growth inhibition: 95.5% (active)
[5]; [7]
  growth inhibition: -5%
[5]; [8]
  growth inhibition: 93% (active)
[5]; at 50.0 µM
  growth inhibition: 97.2% (active)
[6]; [7]
  growth inhibition: -16%
[6]; [8]
  growth inhibition: 93% (active)
[6]; at 50.0 µM
  growth inhibition: 97.4% (active)

## Nc1ccc2nc(Nc3ccc(Cl)c(Cl)c3)cnc2c1
[1]; [7]
  growth inhibition: -17%
[1]; [8]
  growth inhibition: 97% (active)
[1]; at 50.0 µM
  growth inhibition: 85.7% (active)
[2]; [7]
  growth inhibition: -1%
[2]; [8]
  growth inhibition: 97% (active)
[2]; at 50.0 µM
  growth inhibition: 86.5% (active)
[3]; [7]
  growth inhibition: 7%
[3]; [8]
  growth inhibition: 97% (active)
[3]; at 50.0 µM
  growth inhibition: 87.7% (active)
[4]; [7]
  growth inhibition: 14%
[4]; [8]
  growth inhibition: 97% (active)
[4]; at 50.0 µM
  growth inhibition: 87.2% (active)
[5]; [7]
  growth inhibition: 28%
[5]; [8]
  growth inhibition: 95% (active)
[5]; at 50.0 µM
  growth inhibition: 83.8% (active)
[6]; [7]
  growth inhibition: 25%
[6]; [8]
  growth inhibition: 87% (active)
[6]; at 50.0 µM
  growth inhibition: 80.8% (active)

## COC(=O)C1CCC(=O)N1C(c1ccc(OC)cc1)c1cc(OC)c(OC)c(OC)c1 (stereo not given)
[1]; [7]
  growth inhibition: 27%
[1]; [8]
  growth inhibition: 45%
[1]; at 50.0 µM
  growth inhibition: -33.5%
[2]; [7]
  growth inhibition: 21%
[2]; [8]
  growth inhibition: 15%
[2]; at 50.0 µM
  growth inhibition: 8.55%
[3]; [7]
  growth inhibition: 32%
[3]; [8]
  growth inhibition: 42%
[3]; at 50.0 µM
  growth inhibition: 1.95%
[4]; [7]
  growth inhibition: 46%
[4]; [8]
  growth inhibition: 40%
[4]; at 50.0 µM
  growth inhibition: -7.4%
[5]; [7]
  growth inhibition: 43%
[5]; [8]
  growth inhibition: 41%
[5]; at 50.0 µM
  growth inhibition: -8.55%
[6]; [7]
  growth inhibition: 17%
[6]; [8]
  growth inhibition: 20%
[6]; at 50.0 µM
  growth inhibition: -10.2%

## COc1ccc2c(Cc3cc(Cl)ccc3O)cncc2c1O
[1]; [7]
  growth inhibition: -1%
[1]; [8]
  growth inhibition: 32%
[1]; at 50.0 µM
  growth inhibition: 50.1%
[2]; [7]
  growth inhibition: -8%
[2]; [8]
  growth inhibition: 60%
[2]; at 50.0 µM
  growth inhibition: 31.6%
[3]; [7]
  growth inhibition: -5%
[3]; [8]
  growth inhibition: 51%
[3]; at 50.0 µM
  growth inhibition: 29.7%
[4]; [7]
  growth inhibition: 3%
[4]; [8]
  growth inhibition: -4%
[4]; at 50.0 µM
  growth inhibition: 40%
[5]; [7]
  growth inhibition: -2%
[5]; [8]
  growth inhibition: 31%
[5]; at 50.0 µM
  growth inhibition: 96% (active)
[6]; [7]
  growth inhibition: 16%
[6]; [8]
  growth inhibition: 62%
[6]; at 50.0 µM
  growth inhibition: 82.3% (active)

## COC(=O)CC1(O)c2cc(OC)c3cccc(OC)c3c2CCC1(C)C(=O)OC (stereo not given)
[1]; [7]
  growth inhibition: 88% (active)
[1]; [8]
  growth inhibition: 97% (active)
[1]; at 50.0 µM
  growth inhibition: 92.9% (active)
[2]; [7]
  growth inhibition: 91% (active)
[2]; [8]
  growth inhibition: 99% (active)
[2]; at 50.0 µM
  growth inhibition: 88.8% (active)
[3]; [7]
  growth inhibition: 85% (active)
[3]; [8]
  growth inhibition: 99% (active)
[3]; at 50.0 µM
  growth inhibition: 95.2% (active)
[4]; [7]
  growth inhibition: 80% (active)
[4]; [8]
  growth inhibition: 97% (active)
[4]; at 50.0 µM
  growth inhibition: 96% (active)
[5]; [7]
  growth inhibition: 83% (active)
[5]; [8]
  growth inhibition: 98% (active)
[5]; at 50.0 µM
  growth inhibition: 88.5% (active)
[6]; [7]
  growth inhibition: 92% (active)
[6]; [8]
  growth inhibition: 98% (active)
[6]; at 50.0 µM
  growth inhibition: 94.8% (active)

## CC(C)C1=C2CCC3(C)C(CCC4C5C6OCC5(CCC6(C)C)CCC43C)C2(C)CC1 (stereo not given)
[1]; [7]
  growth inhibition: 22%
[1]; [8]
  growth inhibition: 49%
[1]; at 50.0 µM
  growth inhibition: 72.5% (active)
[2]; [7]
  growth inhibition: 6%
[2]; [8]
  growth inhibition: 40%
[2]; at 50.0 µM
  growth inhibition: 77.5% (active)
[3]; [7]
  growth inhibition: 19%
[3]; [8]
  growth inhibition: 69%
[3]; at 50.0 µM
  growth inhibition: 82.3% (active)
[4]; [7]
  growth inhibition: 27%
[4]; [8]
  growth inhibition: 62%
[4]; at 50.0 µM
  growth inhibition: 83.7% (active)
[5]; [7]
  growth inhibition: 10%
[5]; [8]
  growth inhibition: 57%
[5]; at 50.0 µM
  growth inhibition: 77% (active)
[6]; [7]
  growth inhibition: 17%
[6]; [8]
  growth inhibition: 45%
[6]; at 50.0 µM
  growth inhibition: 65.5%

## O=C(Nc1ccccc1)c1ccc([N+](=O)[O-])o1
[1]; [7]
  growth inhibition: 12%
[1]; [8]
  growth inhibition: 83% (active)
[1]; at 50.0 µM
  growth inhibition: 96.3% (active)
[2]; [7]
  growth inhibition: 3%
[2]; [8]
  growth inhibition: 73% (active)
[2]; at 50.0 µM
  growth inhibition: 95.7% (active)
[3]; [7]
  growth inhibition: 9%
[3]; [8]
  growth inhibition: 82% (active)
[3]; at 50.0 µM
  growth inhibition: 98.6% (active)
[4]; [7]
  growth inhibition: -2%
[4]; [8]
  growth inhibition: 31%
[4]; at 50.0 µM
  growth inhibition: 80.2% (active)
[5]; [7]
  growth inhibition: 2%
[5]; [8]
  growth inhibition: 79% (active)
[5]; at 50.0 µM
  growth inhibition: 91.4% (active)
[6]; [7]
  growth inhibition: 24%
[6]; [8]
  growth inhibition: 91% (active)
[6]; at 50.0 µM
  growth inhibition: 98.5% (active)

## O=[N+]([O-])c1ccc2c(c1)[nH]c1ccccc12
[1]; [7]
  growth inhibition: -138%
[1]; [8]
  growth inhibition: 36%
[1]; at 50.0 µM
  growth inhibition: 93.2% (active)
[2]; [7]
  growth inhibition: -45%
[2]; [8]
  growth inhibition: -32%
[2]; at 50.0 µM
  growth inhibition: 40.1%
[3]; [7]
  growth inhibition: -65%
[3]; [8]
  growth inhibition: -11%
[3]; at 50.0 µM
  growth inhibition: 73.8% (active)
[4]; [7]
  growth inhibition: -57%
[4]; [8]
  growth inhibition: -63%
[4]; at 50.0 µM
  growth inhibition: 68.6%
[5]; [7]
  growth inhibition: -66%
[5]; [8]
  growth inhibition: -40%
[5]; at 50.0 µM
  growth inhibition: 69.2%
[6]; [7]
  growth inhibition: -139%
[6]; [8]
  growth inhibition: -10%
[6]; at 50.0 µM
  growth inhibition: 89% (active)

## Nc1ccc(-c2ccc(Cl)cc2)cc1
[1]; [7]
  growth inhibition: 0%
[1]; [8]
  growth inhibition: 96% (active)
[1]; at 50.0 µM
  growth inhibition: 96.7% (active)
[2]; [7]
  growth inhibition: -2%
[2]; [8]
  growth inhibition: 61%
[2]; at 50.0 µM
  growth inhibition: 78.7% (active)
[3]; [7]
  growth inhibition: -1%
[3]; [8]
  growth inhibition: 78% (active)
[3]; at 50.0 µM
  growth inhibition: 94.5% (active)
[4]; [7]
  growth inhibition: -6%
[4]; [8]
  growth inhibition: 93% (active)
[4]; at 50.0 µM
  growth inhibition: 92.2% (active)
[5]; [7]
  growth inhibition: 4%
[5]; [8]
  growth inhibition: 61%
[5]; at 50.0 µM
  growth inhibition: 96.9% (active)
[6]; [7]
  growth inhibition: -1%
[6]; [8]
  growth inhibition: 95% (active)
[6]; at 50.0 µM
  growth inhibition: 93.3% (active)

## CC12CCC(=O)C=C1CCC1C2CCC2(C)C(c3cnc[nH]3)CCC12 (stereo not given)
[1]; [7]
  growth inhibition: 51%
[1]; [8]
  growth inhibition: 75% (active)
[1]; at 50.0 µM
  growth inhibition: 77% (active)
[2]; [7]
  growth inhibition: 36%
[2]; [8]
  growth inhibition: 46%
[2]; at 50.0 µM
  growth inhibition: 30.1%
[3]; [7]
  growth inhibition: 39%
[3]; [8]
  growth inhibition: 82% (active)
[3]; at 50.0 µM
  growth inhibition: 65.2%
[4]; [7]
  growth inhibition: 52%
[4]; [8]
  growth inhibition: 43%
[4]; at 50.0 µM
  growth inhibition: 34.9%
[5]; [7]
  growth inhibition: 53%
[5]; [8]
  growth inhibition: 70% (active)
[5]; at 50.0 µM
  growth inhibition: 69.5%
[6]; [7]
  growth inhibition: 41%
[6]; [8]
  growth inhibition: 70% (active)
[6]; at 50.0 µM
  growth inhibition: 39.1%
